Measured values from the supplement of paper PMC6555819.

System: PPARg:RXRa DBDmut IVT, anti-RXR (DBD mutation: RXRa K156A/R161A, NR concentration 270 nM, RXRa partner concentration 90 nM)
Assay: PBM binding z-score (relative to random genomic background probes); higher = stronger binding; sequences stand for … in GC…GCGATTGACAGCGTAGAATGAAGG
Summary of the method: (§1)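 The probes on custom Agilent 4×180K protein-binding microarrays were double-stranded, with 34-nt variable regions bearing direct-repeat seeds, single-nucleotide variants, half-site ablations and random human genomic background sequences. Incubation lasted 1 h with ligand-free nuclear receptor dimers in PBS pH 7.4, 2% milk, 0.02% Triton X-100, 1 mM DTT, 0.2 mg/mL BSA and 0.4 mg/ml salmon testes DNA. Antibodies against each partner (one per run) detected bound dimers, and fluorescence scans were regression-normalized. Binding z-scores take the random background probes as reference.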

Row | Sequence | PBM binding z-score
1 | CAAACTAGCTCAAAGGTCAAAGTCGAGCCAACCA | 1.24
2 | GGAACGAGGGCAAGTCGATAGCAGAGTTTGATGG | 3.57
3 | CAGCGTAGGTCAGGGCCAGTATAGGAGGAACGTT | 0.838
4 | TATTGTAGATCAACAGGAGGTTAAGAAAGATCGA | 0.634
5 | CAGCCTAGGTCAGGGCCAATATAGGAGGAACGTT | 1.3
6 | CTCGAAAAGTCGTGCTCAGGTGAGTATACCAAAC | -0.109
7 | GCGATTGGGGCAAAGCAGGTTACCATAAGGTTGG | 2.25
8 | TCGTGTAGATCAACAGGAGGTTAAGAAAGATCGA | 0.943
9 | CCTATTAGTTTACCATAAGGGCAACCGAAGCTCG | 0.246
10 | GCTAGTCGGTCAGTAAAAGGTCACACACCGGTCG | 2.63
11 | TCTATTAGTTGAACGGCAACCGACGAGTCCGTTT | 2.15
12 | ATCTCTAAGTAACAAGTTCAGTGAAAGAGAGGAC | 0.199
13 | GCTAGTTGGTCAGTAAAAGGTCCCACACCGGTCG | 0.066
14 | TCATATAGGTAAACGGTGAAAGTCGGTGTGGTAA | 4.37
15 | ACTAGTTGGTCAGCTGAGGTCACATACAATTCGG | 1.59
16 | CGTCCAAGGTCATAGGAGGTCAGTGAGGACAGAT | 3.74
17 | TCATATAGGTAAATGCTAGGTGAAAGTGCGATCT | 4.06
18 | TCCAGTAGGTTAGGGGCATTCAGAATGGCGTCGA | 3.35
19 | CTCGAAAGGTCGTGCTCAGGTGAGTAGACCAAAC | 0.641
20 | CCTAGTAGGTCAGGAGGTCACACACCGGATATGA | 7.03

Row | Sequence | PBM binding z-score
21 | CAAACTAGGTCACGAAAGTTCAAAGTCGAATGAC | 8.72
22 | TCTTGTAGATCAAGGGTTAAGAAAGCCGAAGCCT | 1.55
23 | TTACCAAGATGAGCTGAGGTCGTTGATCCAACTC | 0.238
24 | CCTTACGGGTCAAGGTTATAGCGCGGGTGGTACG | 2.04
25 | TAGTCTAGGTCATGGGCCAGTATACCACGCGAAC | 5.8
26 | ATCTCTAGGTAAAAGTTCAGTCAATCCCGAGGAT | 2.32
27 | AGTCAAAGTTCACTAGGGAACGTAAGATTCAGCT | 0.937
28 | CGTCCAAGGTCATAGAAGGTCAGTGAAGACAGAT | 3.2
29 | CCAGACAGGTGACAGGTAACTCAGTCTGGTACGC | 1.77
30 | CTCGAAAGGTCGTGCTCACGTGAGTATACCAAAC | 0.85
31 | TTACCAAGGTGAGCAGAGGTCGTTGATCCAACTC | 0.947
32 | ATGTCTAGGTAAAGTTCAGTGAAAGATCGATAGA | 1.29
33 | CCGACTGGGGCACAAAGGTTACCATACCATCCGG | 3.32
34 | TATACAGGGTCAAAGGCCAGCGTACGAATGTCGA | 2.18
35 | CCTACTGGGCAATTCAGAGGTCATTGATCATATG | 1.37
36 | ACTATTAGTTGACTTGGGGCAACCGATACGACGC | 0.684
37 | CCGACTTGGGCAGAAAGGTTACCATACCATCCGG | -0.147
38 | GCTAGCACGCCATTTGGGTCACTCAATGACGGGC | 0.446
39 | TCGAGTAGGTTAGGGGCATTCAAAATGGCGTCGA | 2.11
40 | CCTCGGAGGACAGAAGGTCAGAGCCGTCCGCTTT | 0.172

System: PPARg:RXRa IVT, anti-PPARg (NR concentration 270 nM, RXRa partner concentration 90 nM)
Assay: as above
Summary of the method: as §1

Row | Sequence | PBM binding z-score
41 | CAAACTAGCTCAAAGGTCAAAGTCGAGCCAACCA | 4.54
42 | GGAACGAGGGCAAGTCGATAGCAGAGTTTGATGG | 2.5
43 | CAGCGTAGGTCAGGGCCAGTATAGGAGGAACGTT | 1.03
44 | TATTGTAGATCAACAGGAGGTTAAGAAAGATCGA | 1.7
45 | CAGCCTAGGTCAGGGCCAATATAGGAGGAACGTT | 1.88
46 | CTCGAAAAGTCGTGCTCAGGTGAGTATACCAAAC | 0.391
47 | GCGATTGGGGCAAAGCAGGTTACCATAAGGTTGG | 1.69
48 | TCGTGTAGATCAACAGGAGGTTAAGAAAGATCGA | 0.0646
49 | CCTATTAGTTTACCATAAGGGCAACCGAAGCTCG | 0.459
50 | GCTAGTCGGTCAGTAAAAGGTCACACACCGGTCG | 3.74
51 | TCTATTAGTTGAACGGCAACCGACGAGTCCGTTT | 0.0618
52 | ATCTCTAAGTAACAAGTTCAGTGAAAGAGAGGAC | 0.166
53 | GCTAGTTGGTCAGTAAAAGGTCCCACACCGGTCG | 0.0788
54 | TCATATAGGTAAACGGTGAAAGTCGGTGTGGTAA | 3.34
55 | ACTAGTTGGTCAGCTGAGGTCACATACAATTCGG | 2.44
56 | CGTCCAAGGTCATAGGAGGTCAGTGAGGACAGAT | 4.55
57 | TCATATAGGTAAATGCTAGGTGAAAGTGCGATCT | 3.13
58 | TCCAGTAGGTTAGGGGCATTCAGAATGGCGTCGA | 2.67
59 | CTCGAAAGGTCGTGCTCAGGTGAGTAGACCAAAC | 1.86
60 | CCTAGTAGGTCAGGAGGTCACACACCGGATATGA | 7.47

Row | Sequence | PBM binding z-score
61 | CAAACTAGGTCACGAAAGTTCAAAGTCGAATGAC | 9.1
62 | TCTTGTAGATCAAGGGTTAAGAAAGCCGAAGCCT | 2.33
63 | TTACCAAGATGAGCTGAGGTCGTTGATCCAACTC | 0.101
64 | CCTTACGGGTCAAGGTTATAGCGCGGGTGGTACG | 3.57
65 | TAGTCTAGGTCATGGGCCAGTATACCACGCGAAC | 6.96
66 | ATCTCTAGGTAAAAGTTCAGTCAATCCCGAGGAT | 4.22
67 | AGTCAAAGTTCACTAGGGAACGTAAGATTCAGCT | 3.63
68 | CGTCCAAGGTCATAGAAGGTCAGTGAAGACAGAT | 4.17
69 | CCAGACAGGTGACAGGTAACTCAGTCTGGTACGC | 1.46
70 | CTCGAAAGGTCGTGCTCACGTGAGTATACCAAAC | 1.55
71 | TTACCAAGGTGAGCAGAGGTCGTTGATCCAACTC | 2.49
72 | ATGTCTAGGTAAAGTTCAGTGAAAGATCGATAGA | 2.46
73 | CCGACTGGGGCACAAAGGTTACCATACCATCCGG | 4.48
74 | TATACAGGGTCAAAGGCCAGCGTACGAATGTCGA | 4.79
75 | CCTACTGGGCAATTCAGAGGTCATTGATCATATG | 1.97
76 | ACTATTAGTTGACTTGGGGCAACCGATACGACGC | 0.607
77 | CCGACTTGGGCAGAAAGGTTACCATACCATCCGG | -0.369
78 | GCTAGCACGCCATTTGGGTCACTCAATGACGGGC | 1.27
79 | TCGAGTAGGTTAGGGGCATTCAAAATGGCGTCGA | 1.45
80 | CCTCGGAGGACAGAAGGTCAGAGCCGTCCGCTTT | -0.13
